Measurements from the supplement of paper PMC8728848.
The sample as a whole holds a higher share of the strongest signals than the screen did.

Assays:
Experiment in all cases: glycan array binding signal (z-score within array); higher = stronger binding
Details in all cases: glycan notation: IUPAC condensed, linker removed
[1] = target: Fuc(a1-2)Gal(b1-3)[Fuc(a1-4)]GlcNAc(b1-3)[Fuc(a1-3)[Gal(b1-4)]GlcNAc(b1-6)]Gal(b1-4)Glc
Summary of the method: (§1)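 The binding signal is a Z-score computed within each array and averaged over linkers. Arrays of the same protein sequence at different concentrations or buffers were also averaged together. Data originate from 3228 arrays in the Consortium for Functional Glycomics database, kept only where the protein sequence was available.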

[2] = target: Fuc(a1-2)Gal(b1-4)Fuc(a1-3)]GlcNAc(b1-2)Man(a1-3)[Fuc(a1-2)Gal(b1-4)[Fuc(a1-3)]GlcNAc(b1-2)Man(a1-6)]Man(b1-4)GlcNAc(b1-4)GlcNAc
Summary of the method: as §1

[3] = target: Fuc(a1-2)Gal(b1-4)[Fuc(a1-3)]GlcNAc(b1-3)Gal(b1-4)[Fuc(a1-3)]GlcNAc
Summary of the method: as §1

Fuc(a1-2)Gal6S(b1-4)Glc = target: Fuc(a1-2)Gal6S(b1-4)Glc
Summary of the method: as §1

[4] = target: Fuc(a1-2)[Gal(a1-3)]Gal(b1-3)GlcNAc(b1-2)Man(a1-3)[Fuc(a1-2)[Gal(a1-3)]Gal(b1-3)GlcNAc(b1-2)Man(a1-6)]Man(b1-4)GlcNAc(b1-4)GlcNAc
Summary of the method: as §1

[5] = target: Fuc(a1-2)[Gal(a1-3)]Gal(b1-4)Glc
Summary of the method: as §1

[6] = target: Fuc(a1-2)[Gal(a1-3)]Gal(b1-4)GlcNAc(b1-2)Man(a1-3)[Fuc(a1-2)[Gal(a1-3)]Gal(b1-4)GlcNAc(b1-2)Man(a1-6)]Man(b1-4)GlcNAc(b1-4)GlcNAc
Summary of the method: as §1

[7] = target: Fuc(a1-2)[GalNAc(a1-3)]Gal(b1-4)[Fuc(a1-3)]GlcNAc
Summary of the method: as §1

[8] = target: Fuc(a1-3)[Gal(b1-4)]GlcNAc(b1-3)Gal(b1-3)[Fuc(a1-4)]GlcNAc
Summary of the method: as §1

[9] = target: Fuc(a1-3)[Gal(b1-4)]GlcNAc(b1-3)GalNAc
Summary of the method: as §1

[10] = target: Fuc(a1-3)[Gal(b1-4)]GlcNAc6S
Summary of the method: as §1

Fuc(a1-4)GlcNAc = target: Fuc(a1-4)GlcNAc
Summary of the method: as §1

Fuc(b1-3)GlcNAc = target: Fuc(b1-3)GlcNAc
Summary of the method: as §1

[11] = target: Gal(a1-4)Gal(b1-3)GlcNAc(b1-2)Man(a1-3)[Gal(a1-4)Gal(b1-3)GlcNAc(b1-2)Man(a1-6)]Man(b1-4)GlcNAc(b1-4)GlcNAc
Summary of the method: as §1

Gal(b1-2)Gal = target: Gal(b1-2)Gal
Summary of the method: as §1

[12] = target: Gal(b1-3)GalNAc(a1-3)[Fuc(a1-2)]Gal(b1-4)GlcNAc
Summary of the method: as §1

[13] = target: Gal(b1-3)GlcNAc(b1-3)Gal(b1-4)Glc
Summary of the method: as §1

[14] = target: Gal(b1-3)[Fuc(a1-4)]GlcNAc(b1-3)Gal(b1-3)[Fuc(a1-4)]GlcNAc
Summary of the method: as §1

[15] = target: Gal(b1-3)[Fuc(a1-4)]GlcNAc(b1-6)GalNAc
Summary of the method: as §1

[16] = target: Gal(b1-4)GlcNAc(b1-2)Man(a1-6)[Man(a1-3)]Man(b1-4)GlcNAc(b1-4)GlcNAc
Summary of the method: as §1

[17] = target: Gal(b1-4)GlcNAc(b1-3)Gal(b1-4)GlcNAc
Summary of the method: as §1

[18] = target: Gal(b1-4)GlcNAc(b1-3)Gal(b1-4)GlcNAc(b1-2)Man(a1-3)[Gal(b1-4)GlcNAc(b1-3)Gal(b1-4)GlcNAc(b1-2)Man(a1-6)]Man(b1-4)GlcNAc(b1-4)GlcNAc
Summary of the method: as §1

[19] = target: Gal(b1-4)GlcNAc(b1-3)Gal(b1-4)GlcNAc(b1-3)Gal(b1-4)GlcNAc(b1-3)Gal(b1-4)GlcNAc(b1-3)Gal(b1-4)GlcNAc(b1-2)[Gal(b1-4)GlcNAc(b1-3)Gal(b1-4)GlcNAc(b1-3)Gal(b1-4)GlcNAc(b1-3)Gal(b1-4)GlcNAc(b1-3)Gal(b1-4)GlcNAc(b1-6)]Man(a1-6)[Gal(b1-4)GlcNAc(b1-3)Gal(b1-4)GlcNAc(b1-3)Gal(b1-4)GlcNAc(b1-3)Gal(b1-4)GlcNAc(b1-3)Gal(b1-4)GlcNAc(b1-2)Man(a1-3)]Man(b1-4)GlcNAc(b1-4)[Fuc(a1-6)]GlcNAc
Summary of the method: as §1

[20] = target: Gal(b1-4)GlcNAc(b1-3)[GlcNAc(b1-6)]Gal(b1-4)GlcNAc
Summary of the method: as §1

[21] = target: Gal(b1-4)GlcNAc(b1-6)[Gal(b1-4)GlcNAc(b1-3)]GalNAc
Summary of the method: as §1

[22] = target: Gal3S(b1-3)[Fuc(a1-4)]GlcNAc
Summary of the method: as §1

GalNAc(a1-3)GalNAc = target: GalNAc(a1-3)GalNAc
Summary of the method: as §1

GalNAc(b1-3)GalNAc = target: GalNAc(b1-3)GalNAc
Summary of the method: as §1

GalNAc(b1-4)Gal(b1-4)Glc = target: GalNAc(b1-4)Gal(b1-4)Glc
Summary of the method: as §1

GalNAc(b1-4)GlcNAc = target: GalNAc(b1-4)GlcNAc
Summary of the method: as §1

[23] = target: GalNAc(b1-4)GlcNAc(b1-2)Man(a1-3)[GalNAc(b1-4)GlcNAc(b1-2)Man(a1-6)]Man(b1-4)GlcNAc(b1-4)GlcNAc
Summary of the method: as §1

[24] = target: GalNAc3S(b1-4)[Fuc(a1-3)]GlcNAc
Summary of the method: as §1

[25] = target: GlcNAc(b1-2)Man(a1-3)[GlcNAc(b1-2)Man(a1-6)]Man(b1-4)GlcNAc(b1-4)[Fuc(a1-6)]GlcNAc
Summary of the method: as §1

[26] = target: GlcNAc(b1-2)[GlcNAc(b1-6)]Man(a1-6)[GlcNAc(b1-2)Man(a1-3)]Man(b1-4)GlcNAc(b1-4)GlcNAc
Summary of the method: as §1

[27] = target: GlcNAc(b1-3)Gal(b1-4)GlcNAc(b1-2)[GlcNAc(b1-3)Gal(b1-4)GlcNAc(b1-6)]Man(a1-6)[GlcNAc(b1-3)Gal(b1-4)GlcNAc(b1-2)Man(a1-3)]Man(b1-4)GlcNAc(b1-4)GlcNAc
Summary of the method: as §1

[28] = target: Kdn(a2-3)Gal(b1-4)[Fuc(a1-3)]GlcNAc
Summary of the method: as §1

[29] = target: Neu5Ac(a2-3)Gal(b1-3)GlcNAc(b1-6)GalNAc
Summary of the method: as §1

[30] = target: Neu5Ac(a2-3)Gal(b1-4)GlcNAc(b1-2)[Neu5Ac(a2-3)Gal(b1-4)GlcNAc(b1-4)]Man(a1-3)[GlcNAc(b1-4)][Neu5Ac(a2-3)Gal(b1-4)GlcNAc(b1-2)[Neu5Ac(a2-3)Gal(b1-4)GlcNAc(b1-6)]Man(a1-6)]Man(b1-4)GlcNAc(b1-4)GlcNAc
Summary of the method: as §1

[31] = target: Neu5Ac(a2-3)Gal(b1-4)GlcNAc(b1-3)Gal(b1-4)[Fuc(a1-3)]GlcNAc
Summary of the method: as §1

[32] = target: Neu5Ac(a2-6)Gal(b1-4)GlcNAc(b1-2)Man(a1-6)[Gal(b1-4)GlcNAc(b1-2)Man(a1-3)]Man(b1-4)GlcNAc(b1-4)GlcNAc
Summary of the method: as §1

[33] = target: Neu5Ac(a2-6)Gal(b1-4)GlcNAc(b1-3)Gal(b1-4)GlcNAc(b1-3)GalNAc
Summary of the method: as §1

[34] = target: Neu5Ac(a2-6)GlcNAc(b1-4)GlcNAc(b1-4)GlcNAc
Summary of the method: as §1

[35] = target: Neu5Ac(a2-8)Neu5Ac(a2-8)Neu5Ac
Summary of the method: as §1

[36] = target: Neu5Ac9Ac(a2-3)Gal(b1-4)GlcNAc
Summary of the method: as §1

[37] = target: Neu5Gc(a2-8)Neu5Ac(a2-3)Gal(b1-4)GlcNAc
Summary of the method: as §1

[38] = target: Neu5Gc(a2-8)Neu5Gc(a2-3)Gal(b1-4)GlcNAc
Summary of the method: as §1

B1: XTP3-B-MRH2 (Homo sapiens), Q96DZ1 (protein)
chain: EFLSGSYCFRGGVGWWKYEFCYGKHVHQYHEDKDSGKTSVVVGTWNQEEHIEWAKKNTARAYHLQDDGTQTVRMVSHFYGNGDICDITDKPRQVTVKLKCKESDSPHAVTVYMLEPHSCQYILGVESPVICKILDTA
- glycan array binding signal (z-score) [1]: 2.32
- glycan array binding signal (z-score) [2]: 2.2
- glycan array binding signal (z-score) [3]: -0.464
- glycan array binding signal (z-score) (Fuc(a1-2)Gal6S(b1-4)Glc): 0.258
- glycan array binding signal (z-score) [4]: 2.72
- glycan array binding signal (z-score) [5]: 1.19
- glycan array binding signal (z-score) [6]: 2.95
- glycan array binding signal (z-score) [7]: -0.177
- glycan array binding signal (z-score) [8]: -2.1
- glycan array binding signal (z-score) [9]: -0.079
- glycan array binding signal (z-score) [10]: -0.412
- glycan array binding signal (z-score) (Fuc(a1-4)GlcNAc): 2.2
- glycan array binding signal (z-score) (Fuc(b1-3)GlcNAc): -0.321
- glycan array binding signal (z-score) [11]: 0.355
- glycan array binding signal (z-score) (Gal(b1-2)Gal): -0.575
- glycan array binding signal (z-score) [12]: 0.353
- glycan array binding signal (z-score) [13]: 0.052
- glycan array binding signal (z-score) [14]: 3.38
- glycan array binding signal (z-score) [15]: -0.084
- glycan array binding signal (z-score) [16]: 2.47
- glycan array binding signal (z-score) [17]: 0.386
- glycan array binding signal (z-score) [18]: 3.21
- glycan array binding signal (z-score) [19]: -0.908
- glycan array binding signal (z-score) [20]: 0.199
- glycan array binding signal (z-score) [21]: 0.934
- glycan array binding signal (z-score) [22]: 0.892
- glycan array binding signal (z-score) (GalNAc(a1-3)GalNAc): 5.08
- glycan array binding signal (z-score) (GalNAc(b1-3)GalNAc): -1.03
- glycan array binding signal (z-score) (GalNAc(b1-4)Gal(b1-4)Glc): -0.842
- glycan array binding signal (z-score) (GalNAc(b1-4)GlcNAc): 2.09
- glycan array binding signal (z-score) [23]: -0.025
- glycan array binding signal (z-score) [24]: 0.236
- glycan array binding signal (z-score) [25]: -0.201
- glycan array binding signal (z-score) [26]: 1.7
- glycan array binding signal (z-score) [27]: 0.276
- glycan array binding signal (z-score) [28]: -0.353
- glycan array binding signal (z-score) [29]: 1.44
- glycan array binding signal (z-score) [30]: -1.25
- glycan array binding signal (z-score) [31]: -0.481
- glycan array binding signal (z-score) [32]: -0.687
- glycan array binding signal (z-score) [33]: -0.693
- glycan array binding signal (z-score) [34]: 0.385
- glycan array binding signal (z-score) [35]: 0.237
- glycan array binding signal (z-score) [36]: -0.6
- glycan array binding signal (z-score) [37]: 0.283
- glycan array binding signal (z-score) [38]: 2.85
